Source: PubChem
Rows were chosen to be rich in hits. Some 3.5% of all compounds tested hit in one or more screens of this group.
MITF primary: inhibitors of human MITF | O75030 | AlphaScreen MITF homodimerization, bead proximity signal | inhibition, % at 2.6 µM | actives 0.91% (n = 650,000) | AID 1259374; in the data active means inhibition above about 50%;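 further: 0% = vehicle wells with protein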
TEAD-YAP inh: TEAD-YAP interaction inhibition; HEK-TIYL cells, TEAD-Gal4/YAP UAS-luciferase luminescence; inhibition, % at 9.12 µM; actives 1.4% (n = 640,000); AID 1259422; in the data active means inhibition above about 32%;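 further: 0% = median of test compound wells and 100% = reference inhibitor wells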
GPR151 activ: activators of human GPR151; Q8TDV0; PathHunter beta-arrestin GPR151 cells, luminescence; activation, % at 11.2 µM; actives 1% (n = 650,000); AID 1508602; in the data active means activation above about 4.9%;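 further: 0% = median of compound wells and 100% = cells with positive control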
Target sequence (Q8TDV0 whole entry, looked up): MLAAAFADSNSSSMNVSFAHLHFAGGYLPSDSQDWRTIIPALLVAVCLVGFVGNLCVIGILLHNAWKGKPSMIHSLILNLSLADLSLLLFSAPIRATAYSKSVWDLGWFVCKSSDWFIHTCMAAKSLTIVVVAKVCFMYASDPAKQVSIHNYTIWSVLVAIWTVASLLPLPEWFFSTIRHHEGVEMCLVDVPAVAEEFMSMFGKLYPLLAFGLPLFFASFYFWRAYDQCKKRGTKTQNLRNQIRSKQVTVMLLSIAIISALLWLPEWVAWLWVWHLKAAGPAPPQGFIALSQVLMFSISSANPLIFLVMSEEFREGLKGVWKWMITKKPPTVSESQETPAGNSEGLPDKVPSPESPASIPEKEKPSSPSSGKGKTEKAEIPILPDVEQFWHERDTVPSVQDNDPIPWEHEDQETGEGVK
FBW7 act: human FBW7 E3 ligase activation, primary screen; AID 1259310; Q969H0; AlphaScreen FBW7–phospho-cyclin E peptide binding, activator screen; actives 0.13% (n = 650,000); normalized activity (activation), % at 26.1 µM; in the data active means normalized activity above about 1.9%;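 further: purified mutant Fbw7 with reduced substrate affinity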
Active calls of the source: *; ! = not active in a repeat.

For COc1ccccc1N(CCC#N)C(=O)CCl the results were MITF primary 4, TEAD-YAP inh 18, GPR151 activ 0 and FBW7 act 0.
Screening CC(=O)c1cccc(NC(=O)N2CCN(C/C=C/c3ccccc3)CC2)c1 returned MITF primary -4, TEAD-YAP inh 2, GPR151 activ 0 and FBW7 act 0.
For CC(=O)Nc1ccc(NC(=O)c2cc(C)nc3ccc(C)cc23)cc1 the results were MITF primary -9, TEAD-YAP inh 35*, GPR151 activ 1 and FBW7 act 0.
`CCN1CCN(c2cc(F)cc(-c3ccnc(Nc4ccc(-n5nc(C)nc5C)cc4)n3)c2)CC1` gave MITF primary 15, TEAD-YAP inh 68*, GPR151 activ 2 and FBW7 act 1.
`CCOc1ccc(S(=O)(=O)Nc2cc(OC)c(Cl)cc2OC)cc1` gave MITF primary 5, TEAD-YAP inh 63*, GPR151 activ 0 and FBW7 act 0.
`CN(C)S(=O)(=O)c1ccc(C(=O)NCC(=O)O)cc1` gave MITF primary 4, TEAD-YAP inh 5, GPR151 activ 0 and FBW7 act 0.
Screening Cc1nc(C)n(-c2ccc(Nc3cc(-c4nn(-c5ccc(N(C)C)cc5)cc4-c4ccccc4)ccn3)cc2)n1 returned MITF primary 2, TEAD-YAP inh -13, GPR151 activ 1 and FBW7 act 0.
`C/C(=N\O)C(=O)c1ccc(Br)cc1` gave MITF primary 12, TEAD-YAP inh -6, GPR151 activ 0 and FBW7 act 0.
For Cc1c2c(=O)n(-c3nc4ccccc4s3)[nH]c2cc(=O)n1Cc1ccccc1Cl the results were MITF primary 91*, TEAD-YAP inh 9, GPR151 activ 0 and FBW7 act 0.
Screening O=C(c1nc2ccc(Cl)cn2c1CN1CCOCC1)N1CCc2ccccc2C1 returned MITF primary -2, TEAD-YAP inh -8, GPR151 activ 1 and FBW7 act 0.
Screening COc1ccc(C(=O)Nc2cnc(NC(=O)c3cccs3)cc2C)cc1 returned MITF primary -7, TEAD-YAP inh 37*, GPR151 activ -2 and FBW7 act 0.
CCCc1ccc(/C=C/c2ccccc2)nc1 was read as MITF primary 16, TEAD-YAP inh 34*, GPR151 activ -4 and FBW7 act 0.
For O=C(NCCOc1cccnc1)c1ccc(-n2cc(NC(=O)c3ccoc3)cn2)cc1 the results were MITF primary -10, TEAD-YAP inh 52*, GPR151 activ -1 and FBW7 act 0.
`Cn1cnnc1-c1ccc(Nc2ncc(F)c(-c3cc(F)cc(N4CCOCC4)c3)n2)cc1` gave MITF primary 19, TEAD-YAP inh 72*, GPR151 activ 4 and FBW7 act 0.
For CC(=O)N(C1=C(N2CCCC2)C(=O)c2ccccc2C1=O)c1ccccc1C the results were MITF primary 31, TEAD-YAP inh 92*, GPR151 activ -5 and FBW7 act 0.
O=C(Cn1cnc2c(-c3ccc(F)cc3)csc2c1=O)NCCc1ccccc1 was read as MITF primary -1, TEAD-YAP inh 7, GPR151 activ 0 and FBW7 act 0.
`C/C=C/COC(=O)C1=C(C)NC(=O)NC1c1ccccc1Cl` (stereo unspecified) gave MITF primary -2, TEAD-YAP inh 47*, GPR151 activ 1 and FBW7 act 1.
Screening CC1CCCCN1S(=O)(=O)c1cc(C(=O)O)c(Cl)cc1Cl (stereo unspecified) returned MITF primary -1, TEAD-YAP inh 3, GPR151 activ 1 and FBW7 act 0.
`CC1=CC(C)(C)N(C(=O)c2ccc(NS(C)(=O)=O)cc2)c2ccc(C)cc21` gave MITF primary 2, TEAD-YAP inh 59*, GPR151 activ 1 and FBW7 act 0.
For Cc1ccc(Oc2ccc(N3C(=O)c4cccc([N+](=O)[O-])c4C3=O)cc2)cc1C the results were MITF primary -6, TEAD-YAP inh 33*, GPR151 activ 1 and FBW7 act 0.
Screening Cn1c(=O)c2c(ncn2CC(=O)Nc2ccccc2)n(C)c1=O returned MITF primary -3, TEAD-YAP inh -17, GPR151 activ 3 and FBW7 act 0.
Screening Cn1c(=O)c2c(nc(SCc3ccccn3)n2C)n(C)c1=O returned MITF primary 13, TEAD-YAP inh 13, GPR151 activ 0 and FBW7 act 0.
CCOc1ccc(S(=O)(=O)Nc2cc(F)ccc2F)c2cccnc12 was read as MITF primary -17, TEAD-YAP inh -8, GPR151 activ 0 and FBW7 act 0.
For Cc1ccc(-c2c(Nc3ccccc3C)c(=O)c2=O)cc1 the results were MITF primary 0, TEAD-YAP inh 49*, GPR151 activ 3 and FBW7 act 0.
For Clc1cccc(OCCn2cncn2)c1Cl the results were MITF primary 47, TEAD-YAP inh -5, GPR151 activ 1 and FBW7 act 0.
Screening Cc1ccc(OCC(=O)N2CCN(C(=O)COc3ccc4ccccc4c3)CC2)cc1 returned MITF primary -2, TEAD-YAP inh -4, GPR151 activ -1 and FBW7 act 0.
Screening COc1cc(Br)c(CN2CCCN(C)CC2)cc1OC returned MITF primary 11, TEAD-YAP inh 4, GPR151 activ 1 and FBW7 act 1.
Screening CC(C)Oc1ccc(C(=O)Nc2cccc(F)c2)cc1 returned MITF primary 15, TEAD-YAP inh 43*, GPR151 activ -7 and FBW7 act 1.
For CC(=O)N(C(=O)/C=C/c1ccccc1)S(=O)(=O)c1ccc(N=NN(C)C)cc1 the results were MITF primary -5, TEAD-YAP inh 0, GPR151 activ 0 and FBW7 act 1.
`Cc1noc(/C=C/C=C/c2ccccc2)c1[N+](=O)[O-]` gave MITF primary 34, TEAD-YAP inh -1, GPR151 activ 0 and FBW7 act 0.
CC(=O)N1CCCC(c2nnc(-c3ccccc3F)s2)C1 (stereo unspecified) was read as MITF primary -1, TEAD-YAP inh 82*, GPR151 activ -6 and FBW7 act 0.
For Cc1nc(C)n(-c2ccc(Nc3cc(-c4nn(-c5ccccc5C#N)cc4-c4ccccc4)ccn3)cc2)n1 the results were MITF primary 19, TEAD-YAP inh 33*, GPR151 activ -2 and FBW7 act 0.
Screening O=c1c(-c2ccc(Cl)cc2)c(N2CCN(c3ccccc3)CC2)c1=O returned MITF primary 1, TEAD-YAP inh 60*, GPR151 activ 3 and FBW7 act 0.
`CCc1c(C)nc(SCC(=O)Nc2cccc(F)c2)[nH]c1=O` gave MITF primary -3, TEAD-YAP inh 6, GPR151 activ -1 and FBW7 act 0.
For Cc1cccc(NC(=O)c2cc(Cl)ccc2[N+](=O)[O-])c1 the results were MITF primary 0, TEAD-YAP inh 45*, GPR151 activ -1 and FBW7 act 0.
`CC(NC(=O)Cc1noc2ccccc12)c1ccccc1` (stereo unspecified) gave MITF primary 1, TEAD-YAP inh 1, GPR151 activ -1 and FBW7 act 0.
`COc1cc(/C=C(\C#N)C(N)=S)ccc1O` gave MITF primary 9, TEAD-YAP inh 9, GPR151 activ 0 and FBW7 act 0.
